In PubChem BioAssay (NCATS):
Records with an inconclusive call do not appear. A call without a number means that no potency is given here. Calls of active or inactive are those of the source. Calls come from the whole dose curve; as a rule, active = well fitted inhibition curve with a large enough effect; inconclusive = small, poorly fitted or top-dose-only effect; inactive = flat fitted curve, though single readings scatter.

biological target: Calcium and integrin-binding protein 1 (Homo sapiens) (UniProt Q99828); assay: Primary qHTS for Identification of Calcium Integrin Binding Protein 1 (CIB1) Competitor (AID 1508620); conditions: CIB1-GST / FITC-alphaIIb peptide fluorescence polarization; series mostly up to 114 µM; note: top concentration of the series differs between compounds
Sequence (Q99828 whole entry, looked up): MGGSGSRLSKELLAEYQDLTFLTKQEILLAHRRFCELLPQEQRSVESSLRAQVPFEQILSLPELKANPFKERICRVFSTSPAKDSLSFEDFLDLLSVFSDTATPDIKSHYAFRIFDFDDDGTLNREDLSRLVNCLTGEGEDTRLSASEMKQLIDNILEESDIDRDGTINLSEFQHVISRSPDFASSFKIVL
In short: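 Fluorescence polarization competition: GST-tagged CIB1 (1 uM final) preincubated with compound 15 min at room temperature, then FITC-labelled alphaIIb peptide (100 nM final) added. After 15 min at room temperature, polarization read at Ex 480/Em 540.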

SMILES | Potency
COc1ccc2c(=O)n3nc(Nc4ccc5c(c4)CCC5)sc3nc2c1 | inactive
Cc1cc(-c2nnc3n2CCCCC3)c(C)n1-c1ccc(Cl)c(Cl)c1 | inactive
COc1cccc(C2c3c(ncn(-c4ccccn4)c3=N)Oc3ccc4ccccc4c32)c1 (stereo not drawn) | inactive
Cc1cc(C)nc(NC(=S)N2CCN(c3nsc4ccccc34)CC2)c1 | inactive
Cc1cc(N[S+](=O)([O-])c2cc3c(cc2Cl)NC(=O)CO3)ccc1Br | inactive
COc1ccccc1-c1csc2ncnc(Sc3nnnn3C)c12 | inactive
O=C1CCCC2=C1C(c1ccc(F)cc1)N=C(Nc1nc3ccccc3o1)N2 (stereo not drawn) | inactive
COc1cccc(N2C(=O)c3ccccc3C2=O)n1 | inactive
O=C(O)c1ccc(-n2cccc2/C=C2\SC(=O)N(Cc3ccc(Cl)cc3)C2=O)cc1 | inactive
O=C1NC(=O)/C(=C/c2cccn2-c2ccc(P(O)O)cc2)N1 | inactive
CCOC(=O)C1CCN(c2nc(-c3ccc(Br)cc3)cs2)CC1 | inactive
Cc1ccc(C2=NN(CC(=O)N(C)C(C)c3ccco3)C(=O)C2)cc1 (stereo not drawn) | inactive
CC(=O)Nc1ccc(NC(=O)c2cnn3c(C)cc(C)nc23)cc1 | inactive
Cc1ccc2nc3sc(C(=O)N4CCN(C5CCN(C)CC5)CC4)cc3cc2c1 | inactive
Cc1nc(C)c(-c2ccc3ncnc(NCCc4cnc[nH]4)c3c2)s1 | inactive
CC(C)(C)OC(=O)NC1CCN(c2nc(-c3ccc(Br)cc3)cs2)CC1 | inactive
CC(=O)Nc1sc2c(c1-c1ccc(N3CCN(C(C)=O)CC3)nc1)CCNC2 | inactive
Cc1cc(NS(=O)(=O)c2ccc(C(=O)NCc3ccc(Cl)c(Cl)c3)cc2)no1 | inactive
